Laboratory results as given in PubChem BioAssay (NCATS).
Inconclusive results are not listed. Entries that show only a call come without a potency. Values without a mark were called inactive. Active and inactive are the calls of the source. The call rests on the fitted dose curve; in most records, active means well fitted cell-killing curve with a large enough effect; inconclusive means small, poorly fitted or top-dose-only effect, or effect the other way; inactive means no such curve, though single readings can be large or run the other way.

How the values were obtained:
[1] = Viability qHTS for spleen associated tyrosine kinase inhibitor (SYKi) naive MV4-11 cells (AID 1963823); further: nearly all actives have a fitted effect of over 40% in size
Summary of the method: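 Read-out: CellTiter-Glo luminescence. Exposure: 72 hr, 37 C, 5% CO2, 95% humidity. Cells: MV4-11 without SYK inhibitor history, 500/well, qHTS format.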

[2] = Viability qHTS for spleen associated tyrosine kinase inhibitor (SYKi) drug resistant MV4-11 cells (AID 1963824); further: nearly all actives have a fitted effect of over 35% in size
Summary of the method: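 SYK inhibitor-resistant MV4-11 AML cells, 500 per well, added to predispensed compounds and incubated 72 hr at 37 C, 5% CO2. Viability measured by CellTiter-Glo luminescence after 10 min at room temperature.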
Potency means the concentration at half of the fitted maximal effect.

SMILES | Potency [1] | Potency [2] | viability (% of control) [1] | viability, % of control [2]
Cc1cc(N2CCN(C(=O)Oc3ccc(-c4ccccc4)cn3)CC2)c2ccccc2n1 | 6.51 µM (active) | 5.8 µM (active) |  | 
CC(C)=CCC/C(C)=C/CCC1(C)Oc2c(c(O)cc3c2CN(C(CCC(=O)O)C(=O)O)C3=O)CC1O (stereo unspecified) | inactive | inactive |  | 
O=C(OCc1ccccc1O[C@@H]1O[C@H](CO)[C@@H](O)[C@H](O)[C@H]1O)C1(O)C=CCCC1O (stereo partly specified) | inactive | inactive |  | 
N=c1nc2n(cc1F)C1OC(CO)C(O)C1O2 (stereo unspecified) | 1.64 µM (active) | 2.59 µM (active) |  | 
COc1cc(/C=C/C(=O)O[C@H]2C[C@@H]3C(C(=O)O)=CO[C@@H](O[C@@H]4O[C@H](CO)[C@@H](O)[C@H](O)[C@H]4O)[C@@H]3[C@H]2C)ccc1O | inactive | inactive |  | 
CCC(C)C1NC(=O)C2CCCN2C(=O)C(NC(C)=O)C(C)OC(=O)C(Cc2ccc(OC)cc2)N(C)C(=O)C2CCCN2C(=O)C(C(C)C)NC1=O (stereo unspecified) | inactive | inactive |  | 
CN1CCc2cccc3c2[C@H]1Cc1ccc(O)c(O)c1-3 | 5.96 µM (active) | 3.76 µM (active) |  | 
O=C(Nc1ccn[nH]1)c1c(F)cccc1F | inactive | inactive |  | 
O=C(OCC1=CC(O)C2C=CO[C@@H](O[C@@H]3O[C@H](CO)[C@@H](O)[C@H](O)[C@H]3O)C12)c1ccccc1 (stereo partly specified) | inactive | inactive |  | 
O=C(/C=C/c1ccc(O)cc1)OC1[C@H](O)CC(O)(C(=O)O)C[C@H]1O (stereo partly specified) | inactive | inactive |  | 
CCC(=O)c1cc(-c2ccc(Cl)cc2)n(-c2ccc(S(N)(=O)=O)cc2)c1C | 20.6 µM (active) | 16.4 µM (active) |  | 
COC(=O)C1=C[C@@H](O)[C@@H](O)[C@H](O[C@@H]2O[C@H](COC(=O)/C=C/c3ccccc3)[C@@H](O)[C@H](O)[C@H]2O)C1 | inactive | inactive |  | 
O=C(Nc1ccccc1)c1ccc(Nc2nnc(-c3ccc(O)cc3)c3ccccc23)cc1 | 16.4 µM (active) | 23.1 µM (active) |  | 
CN1CCN(CCCN2c3ccccc3Sc3ccc(S(=O)(=O)N(C)C)cc32)CC1 | 11.9 µM (active) | 10.6 µM (active) |  | 
C=C1[C@H]2CC[C@]3(O)[C@@](CC[C@@H]4[C@](C)(C(=O)O)CCC[C@]43C)(C2)[C@H]1OC(=O)/C(C)=C\C | inactive | inactive |  | 
C[C@]12CCC[C@](C)(C(=O)O)C1CCC13C=C(CO)C(CCC12)C3 (stereo partly specified) | inactive | inactive |  | 
COc1c2ccoc2cc2oc(CO[C@@H]3O[C@H](CO)[C@@H](O)[C@H](O)[C@H]3O)cc(=O)c12 | inactive | inactive |  | 
NC(=O)c1ccc(OCC2NC(=O)C3CCCN3C2=O)cc1 (stereo unspecified) | inactive | inactive |  | 
CC1(C)CC[C@]2(C(=O)OC3OC(CO)C(O)C(O)C3O)CC[C@]3(C)C(=CCC4[C@@]5(C)CC[C@H](OC6OC(C(=O)O)C(O)C(OC7OC(CO)C(O)C(O)C7O)C6O)C(C)(C)C5CC[C@]43C)C2C1 (stereo partly specified) |  |  | 77.3% [at 9.25 µM] | 96.9% [at 9.25 µM]
COc1cc(O)c2c(c1)C1OC1C[C@H](O)[C@H](O)C(=O)/C=C\C[C@H](C)OC2=O (stereo partly specified) | 3.26 µM (active) | 4.61 µM (active) |  | 
C=C(C)C(=O)O[C@H]1[C@H]2C(=C)C(=O)O[C@@H]2/C=C(\CO)CC/C=C(/C=O)[C@@H]1O | 10.1 µM (active) | 9.04 µM (active) |  | 
Nc1nc2c(nc(Br)n2[C@@H]2O[C@@H]3COP(=O)(O)O[C@H]3[C@H]2O)c(=O)[nH]1 | inactive | inactive |  | 
Cc1coc2c1CC1OC1(C)CCC1OC1(C)C2 (stereo unspecified) | inactive | inactive |  | 
CC1(C)C2CCC(CO[C@@H]3O[C@H](CO[C@@H]4OC[C@](O)(CO)[C@H]4O)[C@@H](O)[C@H](O)[C@H]3O)C1C2 (stereo partly specified) | inactive | inactive |  | 
COC(=O)C1=COC(O[C@@H]2O[C@H](CO)[C@@H](O)[C@H](O)[C@H]2O)[C@@H]2[C@@](C)(O)[C@@H](OC(=O)/C=C/c3ccccc3)C[C@]12O (stereo partly specified) | inactive | inactive |  | 
C[C@@H]1O[C@@H](O[C@H]2[C@H](OC(C#N)c3ccc(O)cc3)O[C@H](CO)[C@@H](O)[C@@H]2O)[C@H](O)[C@H](O)[C@H]1O (stereo partly specified) | inactive | inactive |  | 
Cc1cc(C)cc(C(=O)NOCCCCCC(=O)NO)c1 | 0.92 µM (active) | 0.58 µM (active) |  | 
C/C=C1/[C@H](O[C@@H]2O[C@H](CO)[C@@H](O)[C@H](O)[C@H]2O)OC=C(C(=O)OC)[C@H]1CC(=O)OCCc1ccc(O)c(O)c1 | inactive | inactive |  | 
